Data on 41 molecules can be found in PubChem BioAssay AID591 (National Center for Advancing Translational Sciences (NCATS), 2007).

Among all 59,000 compounds or so, about 60 (0.1%) were called active. The rule behind the calls is not given here. What follows is part of a selection rich in actives, with near analogues and random picks from the rest.

The nature of the experiment: qHTS Assay for Spectroscopic Profiling in A488 Spectral Region. The following applies: compound autofluorescence; max dye equivalency: Compound Type: qHTS ECL - SigmaAldrich, hits give high values unless noted; outcome: dye equivalency, Compound Type: qHTS ECL - MLSMR unless noted. From the text:
NIH Molecular Libraries Screening Centers Network [MLSCN]
NIH Chemical Genomics Center [NCGC]
Occasionally, the artifactual effect may originate from the compounds own spectral or other biophysical properties which generally tend to track its assay concentration. Pre-screening/profiling the library with respect to the compounds spectral properties should help one exclude false positives early on. While the most informative fluorescent profiling data set is obtained by performing a full excitation and emission scan of each well by using a monochromator-based plate reader, such an approach is practical only on a very limited scale as scanning each well requires long time. An alternative approach, applied here, is to perform plate reader scans using selected excitation and emission wavelength pairs to generate a multidimensional relational database that correlates compound concentration and the respective relative fluorescence intensity at a given wavelength set. A standard curve of Alexa 488 (A488) present on each plate as six-point concentration series, was used to compute a normalized fluorescence response, termed dye-equivalent concentration, for each compound at each concentration.
NCGC Assay Protocol Summary:
100 mM Tris buffer, pH 8.0
The wells in columns 1 through 4 of a Kalypsys polypropylene 1536-well compound plate were filled with standard solutions of fluorophore corresponding to the spectral region of interest. Solutions of A488 were placed in the following wells: Y1, Z1: 3 mM, Y2, Z2: 300 uM, Y3, Z3: 30 uM, Y4, Z4: zero (DMSO), AA1, AB1: 3 uM, AA2, AB2: 900 nM, AA3, AB3: 300 nM, AA4, AB4: zero (DMSO).
Six uL of buffer were dispensed to 1536-well Greiner black plates. Compounds and dye standards (23 nL) were transferred via Kalypsys PinTool. The plates were incubated for 15 min at room temperature, and then read on ViewLux (Perkin-Elmer) High-throughput CCD imager using 480 nm and 540 nm excitation and emission filter set.
Keywords: NIH Roadmap, MLSCN, MLI, MLSMR, qHTS, NCGC, A488, A-488, Fluorescent Profiling.
On the technique in general: In qHTS, concentration-response curves come from the screen itself.
As for `COC(=O)Cc1c(C)c2ccc(OCC(=O)NCc3ccc4c(c3)OCO4)cc2oc1=O`, the outcome is “inactive [dye equivalency, Compound Type: qHTS ECL - DPISMR]”.

Turning to `C=CCn1c(SCn2nnc3ccccc3c2=O)nnc1-c1ccc(Cl)cc1`, the outcome is “inactive [dye equivalency, Compound Type: qHTS ECL - DPISMR]”.

In the case of `Cc1cnc(CNc2cc(-c3c(C)noc3C)ncn2)cn1`, the outcome is “inactive [dye equivalency, Compound Type: qHTS ECL - Pharmacopeia]”.

Take `O=C(O)C1CCCN1S(=O)(=O)c1ccc2c(c1)CCC2` (stereo unspecified): the outcome was inactive.

Consider `O=C(Oc1ccc2c(c1)CN(Cc1ccccc1)CO2)c1ccccc1`, for which the outcome was “inactive [dye equivalency, Compound Type: qHTS ECL - NCI]”.

For `CCOC(=O)N1CCC(C(N)=O)CC1`, the result was inactive.

As for `Cc1ccc(Oc2nc3ccccc3n3c(C)nnc23)cc1`, the outcome is “inactive [dye equivalency, Compound Type: qHTS ECL - DPISMR]”.

As to `Cc1nc2cnc(N3CCNCC3)nc2n(Cc2ccc(F)cc2)c1=O`, the outcome was “inactive [dye equivalency, Compound Type: qHTS ECL - Pharmacopeia]”.

As to `c1cnc(NC2C3CC4CC(C3)CC2C4)nc1` (stereo unspecified), the result was inactive.

With `COc1ccc(CCN2C(=O)c3[nH]nc(-c4ccccc4O)c3C2c2ccc(C)cc2)cc1OC` (stereo unspecified), the outcome was “inactive [dye equivalency, Compound Type: qHTS ECL - DPISMR]”.

Regarding `CC(C)C1N=C2c3ccccc3N=C(SCC(=O)c3ccc(O)c(O)c3)N2C1=O` (stereo unspecified), the outcome is “inactive [dye equivalency, Compound Type: qHTS ECL - DPISMR]”.

On to `COc1ccc2nc(NC3=NCN(CC4CCCO4)CN3)nc(C)c2c1` (stereo unspecified), for which the outcome was inactive.

`CC1(C)CC(=O)C2=C(C1)NCN(CCCN1CCOCC1)C2`: the outcome is “inactive [dye equivalency, Compound Type: qHTS ECL - DPISMR]”.

On to `COCCNc1ncnc2ccc(-c3cccnc3)cc12`, for which the outcome was “inactive [dye equivalency, Compound Type: qHTS ECL - Pharmacopeia]”.

On to `N#Cc1cccc(-c2nc3cnc(N4CCNCC4)nc3n(C3CC3)c2=O)c1`, for which the outcome was “inactive [dye equivalency, Compound Type: qHTS ECL - Pharmacopeia]”.

Turning to `O=C(c1cccc(F)c1)N1CCC2(CC1)CCN(c1ccccc1)CC2`, the outcome is “inactive [dye equivalency, Compound Type: qHTS ECL - Pharmacopeia]”.

For `CN(C)c1ccc(-c2nc(NCCN3CCOCC3)c3ccccc3n2)cc1`, the outcome is “inactive [dye equivalency, Compound Type: qHTS ECL - Pharmacopeia]”.

For `Cc1c(C)c2cc3c4c(oc3c(C)c2oc1=O)CCCC4`, the outcome was inactive.

With `Cc1ccc(S(=O)(=O)N2CCN(Cc3cccc(C)c3O)CC2)cc1`, the result was inactive.

Take `O=C1c2ccccc2C(=O)N1c1ccccc1S(=O)C(F)(F)F` (stereo unspecified): the outcome was “inactive [dye equivalency, Compound Type: qHTS ECL - DPISMR]”.

`CCOC(=O)C1CCN(Cc2coc3ccc(Cl)cc3c2=O)CC1`: the outcome was “inactive [dye equivalency, Compound Type: qHTS ECL - DPISMR]”.

For `Cc1ccccc1C(OCC(O)CN1CCCCC1CCO)c1ccccc1` (stereo unspecified), the outcome was inactive.

As for `COc1ccc2oc(C)c(NC(C)=O)c2c1`, the result was inactive.

For the molecule `CN(C)C(=O)/N=N\C(=O)N(C)C`, the outcome is “inactive [dye equivalency, Compound Type: qHTS ECL - SigmaAldrich]”.

With `CNC(=O)n1ccc(C(=O)N2CCCCC2)n1`, the outcome is “inactive [dye equivalency, Compound Type: qHTS ECL - DPISMR]”.

Take `FC(F)(F)c1cccc(Nc2ncnc3ccccc23)c1`: the outcome is “inactive [dye equivalency, Compound Type: qHTS ECL - DPISMR]”.

As for `COC(=O)Cc1nc2ccccc2[nH]1`, the outcome is “inactive [dye equivalency, Compound Type: qHTS ECL - DPISMR]”.

Turning to `Cc1ccc(NC2=NC(c3ccccc3)n3c(nc(C)cc3=O)N2)cc1` (stereo unspecified), the outcome was “inactive [dye equivalency, Compound Type: qHTS ECL - DPISMR]”.

Turning to `COc1ccc(C2/C(=C(/O)c3ccc(OC(C)C)cc3)C(=O)C(=O)N2CCCN2CCOCC2)cc1` (stereo unspecified), the result was inactive.

On to `CC(C)NC(=O)N1CC[C@@]2(CCCN(C(=O)c3ccco3)C2)C1`, for which the outcome was “inactive [dye equivalency, Compound Type: qHTS ECL - Pharmacopeia]”.

Regarding `c1n[nH]c(NCc2ccc3c(c2)OCO3)n1`, the result was inactive.

In the case of `COc1ccccc1CNc1ncncc1-c1cccnc1`, the outcome was “inactive [dye equivalency, Compound Type: qHTS ECL - Pharmacopeia]”.

For the molecule `COC(=O)c1ccc(Oc2nc(NC(C)C)nc(SC)n2)cc1`, the outcome is “inactive [dye equivalency, Compound Type: qHTS ECL - DPISMR]”.

In the case of `O=C(CCS(=O)(=O)c1cccc2nonc12)NCCc1ccccc1Cl`, the outcome was inactive.

Regarding `CCCC1C(c2ccccc2)C(C#N)(C#N)C2(C#N)CC1(N)NC2=O` (stereo unspecified), the outcome was “inactive [dye equivalency, Compound Type: qHTS ECL - DPISMR]”.

Consider `COc1ccccc1CNc1ncncc1-c1cccc(NS(C)(=O)=O)c1`, for which the outcome was “inactive [dye equivalency, Compound Type: qHTS ECL - Pharmacopeia]”.

With `CCOC(=O)C1(Cc2ccc(O)cc2)NC(c2ccccc2F)C2C(=O)N(C)C(=O)C21` (stereo unspecified), the outcome was inactive.

With `CCON=C1C(C)(C)C(C)(C)C(C)(C)C1(C)C`, the outcome is “inactive [dye equivalency, Compound Type: qHTS ECL - NCI]”.

On to `O=c1c(-c2ccc(F)cc2)nc2cncnc2n1-c1ccccc1`, for which the outcome is “inactive [dye equivalency, Compound Type: qHTS ECL - Pharmacopeia]”.

With `O=c1c(-c2cc(F)cc(F)c2)nc2cnc(Oc3ccccc3)nc2n1C[C@H]1CCCO1`, the outcome is “inactive [dye equivalency, Compound Type: qHTS ECL - Pharmacopeia]”.

As for `COCCn1c(=O)c(-c2cc(F)cc(F)c2)nc2cnc(N3CCNCC3)nc21`, the outcome is “inactive [dye equivalency, Compound Type: qHTS ECL - Pharmacopeia]”.
